Experimental findings from PubChem BioAssay (EPA / NIEHS) are described below.

Molecules are shown by their SMILES. Activity calls are given as the source filed them. Rule for the calls, unless noted: active = hit-call score of the fitted dose curve at least 0.9, where 1 is the maximum; inactive = score below 0.9.

Chain of PGR (gene 5241) (P06401 whole entry, looked up): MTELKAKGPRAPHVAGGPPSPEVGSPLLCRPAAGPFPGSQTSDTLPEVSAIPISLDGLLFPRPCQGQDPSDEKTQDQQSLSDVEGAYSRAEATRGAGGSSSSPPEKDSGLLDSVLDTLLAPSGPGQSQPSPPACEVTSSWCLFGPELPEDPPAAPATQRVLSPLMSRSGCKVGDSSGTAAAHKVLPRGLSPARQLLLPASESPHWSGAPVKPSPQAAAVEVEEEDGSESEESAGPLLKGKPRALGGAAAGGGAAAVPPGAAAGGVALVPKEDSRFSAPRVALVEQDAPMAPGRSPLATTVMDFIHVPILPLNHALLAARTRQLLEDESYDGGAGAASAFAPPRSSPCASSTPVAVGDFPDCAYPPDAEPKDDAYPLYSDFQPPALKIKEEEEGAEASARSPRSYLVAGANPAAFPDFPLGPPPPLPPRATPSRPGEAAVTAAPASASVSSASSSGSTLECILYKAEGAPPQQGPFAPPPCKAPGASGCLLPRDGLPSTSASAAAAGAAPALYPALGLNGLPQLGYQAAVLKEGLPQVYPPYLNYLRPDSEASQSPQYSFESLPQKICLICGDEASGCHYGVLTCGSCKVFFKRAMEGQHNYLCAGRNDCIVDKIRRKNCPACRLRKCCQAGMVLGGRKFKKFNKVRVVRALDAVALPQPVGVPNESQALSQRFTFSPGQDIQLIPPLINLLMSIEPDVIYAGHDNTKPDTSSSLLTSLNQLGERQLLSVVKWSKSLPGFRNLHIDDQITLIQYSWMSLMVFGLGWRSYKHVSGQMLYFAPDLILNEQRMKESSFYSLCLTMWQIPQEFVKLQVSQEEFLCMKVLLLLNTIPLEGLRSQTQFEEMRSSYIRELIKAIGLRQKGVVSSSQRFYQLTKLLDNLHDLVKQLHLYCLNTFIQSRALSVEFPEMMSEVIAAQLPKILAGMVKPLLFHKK

Read-out in the first test: not listed separately
Description: CEETOX_H295R_PROG_noMTC: CeeTox H295R High-throughput Steroidogenesis Assay for Progesterone (PROG), maximum tolerated concentration (MTC) filtered results only (AID 2283920). To be noted: actives raise or lower the signal. An outline of the steps:
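H295R cells, prestimulated 48 h with 10 uM forskolin, exposed 48 h to chemical in 0.1% DMSO. Medium progesterone quantified by MTBE extraction and HPLC-MS/MS; bidirectional fit versus DMSO, concentrations not MTT-filtered.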
For `CC(C)c1ccc(O)c(C(C)C)c1`, the result was inactive. Turning to `N#Cc1ccc(C2CCCc3cncn32)cc1` (centres undefined), the molecule was called inactive. Consider `COc1ccc(C(=O)/C(Br)=C\C(=O)O)cc1`, for which the AC50 is 8.09 µM (active). In the case of `CCCCC1C(=O)N(c2ccccc2)N(c2ccccc2)C1=O`, the AC50 was 38.7 µM (active). Turning to `N#Cc1ccc(C(c2ccc(C#N)cc2)n2cncn2)cc1`, the molecule was called inactive. On the same count and under the same terms, in the case of `CCCC=C(C=O)CC` it was “inactive”.

Read-out in the next test: not listed separately
The test is described as follows: CEETOX_H295R_ESTRONE_noMTC: CeeTox H295R High-throughput Steroidogenesis Assay for Estrone, maximum tolerated concentration (MTC) filtered results only (AID 2283921). To be noted: actives raise or lower the signal. In a few lines: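 H295R cells prestimulated 48 h with 10 uM forskolin, then exposed 48 h to chemical in 0.1% DMSO; medium estrone measured by HPLC-MS/MS after MTBE extraction and dansyl derivatization, fitted bidirectionally versus DMSO without MTT-based MTC filtering.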
As for `CC(C)c1ccc(O)c(C(C)C)c1`, the molecule was classed as inactive. For the molecule `CCCCC1C(=O)N(c2ccccc2)N(c2ccccc2)C1=O`, the call was inactive. For the molecule `N#Cc1ccc(C(c2ccc(C#N)cc2)n2cncn2)cc1`, the AC50 was 0.0263 µM (active). As to `CCCC=C(C=O)CC`, the molecule was called inactive.

Another test concerns the target PGR (gene 5241) (UniProt P06401). The test is described as follows: TOX21_PR_BLA_Followup_Antagonist_ratio: Tox21 HEK293 Progesterone Receptor (PR) Antagonism Beta-lactamase Follow-Up Assay, Ratio (AID 2283934; active = hit-call score of the fitted dose curve at least 0.9, where 1 is the maximum).
Conditions: not given
In a few lines:
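PR-UAS-bla HEK293T cells in medium with 2% charcoal-stripped FBS were treated with compounds plus 1 nM (final) promegestone (R5020) for 16 hr at 37C. LiveBLAzer B/G FRET substrate was then added for 2 h at room temperature; signal is cleaved/uncleaved substrate ratio versus DMSO.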
With `COc1ccc(-c2coc3cc(O)cc(O)c3c2=O)cc1`, the AC50 is 29.5 µM (active). On the same count and under the same terms, in the case of `Oc1ccc(-c2ccccc2)c(Cl)c1` it was 25.7 µM (active). For `Nc1ccc(C(=O)OCCCOC(=O)c2ccc(N)cc2)cc1`, the result was inactive. Consider `c1ccc2c(c1)[nH]c1ccccc12`, for which the outcome was inactive.

One may read the AC50 as the midpoint of the concentration-response curve, whichever way the signal moves.
